This is a sample that favours compounds with a hit; in the whole collection about 1.7% have one here.
MIN6 prolif-1 – inducers of beta-cell replication in MIN6 cells. proliferation, % at 10 µM. 0.29% of 330,000 active. MIN6 cells proliferation, ATPlite luminescence, 48 h; cells starved in 0.2% serum; 100% = growth in 10% serum. AID 2380;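 active = compounds whose signal lies at least 3.5 SD above the mean of all wells on their plate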;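 also: 0% = DMSO-treated cells in low-serum medium and 100% = 10% serum control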
OPRM1-OPRD1 inv – inverse agonists of human mu-delta opioid receptor heterodimerization; P35372+P41143; cell-based MOR-DOR heterodimer luminescence, inverse agonism; inhibition, % at 9.3 µM; 0.21% of 340,000 active; AID 504357; in the data active = inhibition above about 22%, passing the limit was not always enough;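 also: 0% = cells with DMSO and 100% = wells without cells with DMSO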
V-ATPase pHluor – alters yeast V-ATPase proton transport | 0.37% of 350,000 active | response, % at 10 µM | S. cerevisiae, pHLuorin cytosolic pH fluorescence; in the data active = response mostly above about 7.3%, no sharp cut-off; inactive = mostly below about 5.4%; also: actives read high
MOR-DOR ag – OPRM1-OPRD1 heterodimerization agonism; P35372+P41143; cells, luminescence; activation, % at 9.3 µM; 0.3% of 340,000 active; AID 504326;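 also: 0% = vehicle-treated cells and 100% = reference agonist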
HTR5A ag ctr – HTR5A agonism, opioid heterodimer counter-screen | activation, % at 9.3 µM | HTR5A agonist assay, luminescence, cell-based | 0.61% of 340,000 active | P47898; in the data active = activation mostly above about 9.5%, no sharp cut-off; inactive = mostly below about 7.6%;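 also: 0% = cells with vehicle only and 100% = reference agonist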
HTR5A inv ag – HTR5A inverse agonism, opioid heterodimer counter-screen; HTR5A cell line, luminescence; inhibition, % at 9.3 µM; 0.083% of 340,000 active; AID 504634; in the data active = inhibition mostly above about 23%, no sharp cut-off; inactive = mostly below about 18%;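 also: 0% = cells with DMSO and 100% = no-cell wells with DMSO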
MIN6 prolif-2 – MIN6 beta-cell replication induction, confirmed. proliferation increase, % at 50 µM. 920 tested, under 10 active. MIN6 beta-cell proliferation, ATPlite luminescence, 48 h; cells kept in 0.2% serum; scaled between 0.2% and 10% serum. shares compounds with MIN6 prolif-1;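 active = proliferation increase above 40% at any of the four tested concentrations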
OPRM1-D1 ag cf – confirmation of human OPRM1-OPRD1 heterodimerization agonists | shares compounds with MOR-DOR ag | cells, MOR-DOR heterodimerization, luminescence complementation | AID 504904 | activation, % at 9.3 µM | 45% of 830 active;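 also: 0% = vehicle-treated cells and 100% = reference agonist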
HTR5A ag ctr2 – activates human HTR5A in OPRM1-OPRD1 agonist counter-screen; shares compounds with MOR-DOR ag; HTR5A agonist counterscreen, cell luminescence; activation, % at 9.3 µM; 8% of 830 active; AID 504905; in the data active = activation above about 17%;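 also: 0% = vehicle-treated cells and 100% = reference agonist response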
An asterisk follows results filed as active; · = no result shown. Rule as the data show it, unless noted: active = activation above about 18%; inactive = the rest.

SMILES | MIN6 prolif-1 | OPRM1-OPRD1 inv | V-ATPase pHluor | MOR-DOR ag | HTR5A ag ctr | HTR5A inv ag | MIN6 prolif-2 | others
Cc1ccc(C(=O)NCCN2CCOCC2)c(Cl)c1 | 6.0* | 15 | 3 | -3 | 0 | -1 | -1
COc1ccc2c(CC(=O)Nc3ccc(OC)c(NS(=O)(=O)c4ccc(F)cc4)c3)coc2c1 | -3 | -118 | 2 | 19* | 3 | -9 | · | OPRM1-D1 ag cf=6;HTR5A ag ctr2=1
CCOc1ccc(C(=O)NCC(=O)NNC(=O)CN(C)S(=O)(=O)c2ccc(Cl)cc2)cc1 | 4 | 4 | 2 | -1 | 4 | -13 | ·
COCCCn1c(=O)/c(=C\c2ccc(OC(F)F)c(OC)c2)s/c1=C(/C#N)C(N)=O | 9.0* | 4 | -2 | -1 | 2 | -7 | -1
CN=c1scc(-c2ccccc2F)n1/N=C/c1ccc(O)c(O)c1O | · | -87 | -2 | 18* | 2 | -5 | · | OPRM1-D1 ag cf=1;HTR5A ag ctr2=1
Cc1ccc(-c2cn(-c3ccccc3)c(SCC(N)=O)n2)cc1C | 7.6* | 17 | -2 | -3 | 6 | 2 | -6
O=C(CCl)N(c1ccccc1)c1ccccc1 | · | 1 | 1 | 0 | -4 | 10 | ·
CC(=O)N1N=C(c2ccc(Cl)cc2)OC12CCCC2 | 7.3* | 18 | 1 | -4 | -1 | 18 | -2
COc1ccc(OC)c(N(C)S(=O)(=O)c2cc3c(cc2C)NC(=O)CO3)c1 | -1 | 2 | 0 | 0 | 7 | -20 | ·
NC(=O)c1ccc(NC(=O)COc2ccc(-n3cnnn3)cc2)cc1 | 1 | 9 | -1 | -2 | 14 | -36 | ·
CN(C)C1(CNC(=O)CC(NC(=O)c2ccccc2Cl)c2ccccc2)CCCCC1 (stereo not drawn) | 2 | -116 | 1 | 22* | 4 | -12 | · | OPRM1-D1 ag cf=5;HTR5A ag ctr2=2
O=C(COc1ccccc1[N+](=O)[O-])N(C1CCCCC1)C1CCS(=O)(=O)C1 (stereo not drawn) | 0 | 1 | -1 | 0 | 2 | -6 | ·
COc1cccc(NC(=O)C2CCCO2)c1 (stereo not drawn) | 0 | 2 | 3 | 0 | -2 | 2 | ·
COCCn1c(SCC(=O)NC2CCCC2)nc2c(c1=O)SCC2 | 0 | 5 | 1 | -1 | 5 | -14 | ·
COc1c2occc2c(OC)c2c(=O)cc(C(F)(F)F)oc12 | -2 | 11 | -4 | -2 | 0 | -1 | ·
S=c1[nH]nc(CN2CCCCC2)n1Cc1ccccc1 | 8.0* | 3 | 0 | -1 | -5 | 12 | 2
CCOC(=O)C1CCCN(C2CC(=O)N(c3ccccc3)C2=O)C1 (stereo not drawn) | 0 | 2 | -3 | 0 | 2 | -6 | ·
C[C@@H]1CN([C@@H](C)CO)C(=O)CCCn2nncc2CO[C@H]1CN(C)S(=O)(=O)c1cccc(F)c1 | · | · | -1 | · | · | · | ·
CCOc1ccc(C(=O)NCC(=O)Nc2ccc3c(c2)OCO3)cc1OCC | 2 | 1 | -4 | 0 | -1 | 2 | ·
Cc1ccc(/C([O-])=C(/C(=S)Nc2ccc(SC(F)F)cc2)[n+]2ccccc2)cc1[N+](=O)[O-] | -5 | -118 | 1 | 24* | -3 | -19 | · | OPRM1-D1 ag cf=0;HTR5A ag ctr2=7
CC(SC(=S)N(C)Cc1cccs1)C(=O)O (stereo not drawn) | -1 | 11 | 0 | -2 | 1 | -6 | ·
COc1ccccc1NC(=O)C(C)OC(=O)C1CCN(S(=O)(=O)c2ccc(C)c(C)c2)CC1 (stereo not drawn) | 16* | -3 | -1 | 1 | 5 | -13 | -5
CCC(=O)Nc1cccc(NC(=O)c2ccc(C)cc2Cl)c1 | -2 | 2 | 16* | 0 | 6 | 19 | ·
CC1=CC(=O)c2ccccc2C1=O | -8 | -32 | 5 | 6 | 4 | 0 | ·

Screening data: PubChem BioAssay, several laboratories
